What was measured:
Type in all cases: functional
Plasmodium falciparum [1] = assay: GSK_TCMDC: Inhibition of Plasmodium falciparum 3D7 in whole red blood cells, using parasite LDH activity as an index of growth. Test compounds present at 2uM
Plasmodium falciparum [2] = assay: GSK_TCMDC: Inhibition of Plasmodium falciparum Dd2 in whole red blood cells, using parasite LDH activity as an index of growth. Test compounds present at 2uM
HepG2 = assay: GSK_TCMDC: Percent inhibition of human HepG2 cell line. Test compounds present at 10uM.

Row | SMILES | Inhibition (Plasmodium falciparum [1]) | Inhibition (Plasmodium falciparum [2]) | Inhibition (HepG2)
1 | CCCC(C)Nc1nc(C)cc(N[C@@H](Cc2ccccc2)C(=O)Nc2ccc(OC)cc2)n1.O=C(O)C(F)(F)F (stereo not given in full) | 100% | 72% | 24%
2 | O=C(OCc1ccccn1)c1nc2ccccc2[nH]1 | 92% | 97% | 63%
3 | Cl.N[C@@H](CCNC1CCN(c2cccc(C(F)(F)F)c2)CC1)Cc1ccc(F)c(F)c1 | 100% | 69% | 100%
4 | Cl.N#Cc1cccc(C(O)C2CN(CCC3CCCCC3)CCC2(O)c2ccccc2)c1 (stereo not given) | 98% | 100% | 0%
5 | Cc1cc2c(cc1C(F)(F)F)N(C(=O)Nc1ccc(C(=O)NC3CCN(Cc4ccccc4)C3)cc1)CC2 (stereo not given) | 100% | 48% | 19%
6 | Clc1ccc(-c2cnc3ccc(NCc4ccncc4)nn23)cc1 | 98% | 98% | 25%
7 | COc1ccc(N2CCN(C(CNC(=O)C3CCCCC3)c3ccc4c(c3)OCO4)CC2)cc1 (stereo not given) | 92% | 83% | 1%
8 | CCCCCN1CCC(NS(=O)(=O)c2cccc(C(=O)Nc3cccc(C(F)(F)F)c3)c2)C1.O=C(O)C(F)(F)F (stereo not given) | 86% | 17% | 25%
9 | COc1ccc(C2N=C(N)N=C(N)N2OCc2ccccc2)cc1OC.Cl (stereo not given) | 95% | 2% | 1%
10 | CC(C)NCc1ccc(-c2cccc(NC(=O)c3ccc(C#N)cc3)c2)cc1.O=C(O)C(F)(F)F | 100% | 19% | 8%
11 | CC(C)(C)c1cc(NC2CC2)nc(-c2ccccn2)n1 | 94% | 79% | 7%
12 | O=C(c1cc(C(=O)Nc2ccccc2F)c(=O)n(-c2ccccc2F)c1)c1cc(Cl)ccc1O | 98% | 80% | 2%
13 | Br.CCN(CC)CCn1c(=N)n(CC(=O)c2ccc(-c3ccccc3)cc2)c2ccccc21 | 83% | 38% | 32%
14 | CCCCCCCNc1cc(C)nc2ccc(OC)cc12.Cl | 100% | 100% | 30%
15 | CC(C)Cc1cn(-c2nc(-c3nc4ccccc4[nH]3)cs2)c2ccncc12.Cl | 100% | 99% | 34%
16 | O=C(c1cc2ccccc2o1)N1CCc2cc3nccc(N4CCN5CCC[C@H]5C4)c3cc21 | 99% | 100% | 62%
17 | COc1ccc2nc(C)cc(N/N=C/c3ccc([N+](=O)[O-])cc3)c2c1 | 100% | 70% | 0%
18 | O=C(NC1CCN(Cc2ccccc2)CC1)c1cc(-c2ccncc2)c(-c2ccc(Cl)c(O)c2)o1.O=C(O)C(F)(F)F | 100% | 86% | 9%
19 | CN(C)CCOc1ccc2c(c1)CN(C)CC2c1ccccc1.Cl (stereo not given) | 91% | 0% | 15%
20 | Cc1cc(Nc2ccc(Oc3ccc(Cl)cc3)cc2)nc(N)n1 | 100% | 71% | 49%
21 | Fc1ccc(COc2ccc(Nc3ncnc4ccc(I)cc34)cc2Cl)cc1 | 86% | 30% | 28%
22 | Cc1cnc2ccc(NS(=O)(=O)c3ccc4c(Cl)cccc4c3)cc2c1N1CCNCC1.Cl | 100% | 3% | 24%
23 | COc1cccc(Nc2nc(C)cc(NCc3ccc(-n4ccnc4)cc3)n2)c1 | 100% | 99% | 0%
24 | COc1ccc2[nH]c(C)cc(=NN=Cc3ccc(F)cc3)c2c1 | 100% | 99% | 5%
25 | Cc1cccc2nc(-c3cccc(-c4ccc(CNCc5ccc(S(C)(=O)=O)cc5)cc4)c3)[nH]c12.O=C(O)C(F)(F)F | 100% | 98% | 8%
26 | COc1cc(OC)c(NC(=O)C2c3ccccc3C(=O)N(C)C2c2cccs2)cc1Cl (stereo not given) | 99% | 52% | 4%
27 | c1csc(-c2nc(N3CCCCC3)ncc2-c2ccsc2)n1 | 89% | 72% | 0%
28 | CCC1(CC)C(=O)N=C(N2CCCCC2)N(C)C1=O | 89% | 66% | 0%
29 | CCOc1ccc(C2CCN(CCCCNC(=O)c3ccc(NC(=O)c4ccc(Cl)cc4)cc3)CC2)c(OCC)c1.Cl | 100% | 95% | 14%
30 | CCOc1ccc2[nH]c(-c3ccccc3)cc(=NN=Cc3ccncc3)c2c1 | 100% | 100% | 19%

Source: ChEMBL document CHEMBL1157539, “Thousands of chemical starting points for antimalarial lead identification” (Nature, 2010)
